Reference: PubChem BioAssay (Tox21)
Values without a mark were called inactive. Results filed as inconclusive are left out. Where a call stands in place of a potency, no number is given. Active and inactive are the calls of the source. Unless noted, calls come from the whole dose curve; as a rule, active = well fitted curve in the direction sought with a large enough effect in the repeat runs; inconclusive = weak or mixed curves; inactive = no such curve, though single readings can be large; an effect the other way counts as inactive or inconclusive.

Columns and labels:
[1] = molecular target: Thyrotropin-releasing hormone receptor (Homo sapiens) (UniProt P34981); test: qHTS assay to identify small molecule agonists of the thyrotropin-releasing hormone receptor (TRHR) signaling pathway (AID 1346891; calls by dose curve;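 note: HEK293 cells expressing TRHR with calcium dye readout; series mostly up to about 58 µM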)
Summary of the method: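 Overnight-plated (18 h, 37 °C, 5% CO2) TRHR-Hek293 cells; 2 h calcium dye at 37 °C; compound in DMSO; 3-min kinetic fluorescence read.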

[2] = Human pregnane X receptor (PXR) small molecule agonists, qHTS cell viability counter screen (AID 1346977); note: nearly all actives have a fitted effect of over 50% in size
Summary of the method: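 After a 5hr pre-incubation, PXR-Luc HepG2 cells received compounds plus positive control in DMSO and were kept 24hr at 37C. Cell viability was quantified by fluorescence from CellTiter-Fluor added for the final hour.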

[3] = Caspase-3/7 induction in HepG2 cells by small molecules, qHTS assay (AID 1346978); note: nearly all actives have a fitted effect of over 15% in size
Summary of the method: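 Wild-type HepG2 cells (2,000/well) were settled 5 h at 37 C, 5% CO2, then exposed to compounds in DMSO for 17 h. Caspase-3/7 activity was read by luminescence 30 min after adding Caspase-Glo 3/7 reagent at room temperature.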

[4] = Caspase-3/7 induction in CHO-K1 cells by small molecules, qHTS cell viability counter screen (AID 1346979); note: nearly all actives have a fitted effect of over 35% in size
Summary of the method: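 Multiplexed with Caspase-Glo 3/7 in CHO-K1 cells, this counter screen added CellTiter-Fluor after 16hr of compound exposure and recorded fluorescence 1hr later.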

[5] = Caspase-3/7 induction in CHO-K1 cells by small molecules, qHTS assay (AID 1346980); note: nearly all actives have a fitted effect of over 15% in size
Summary of the method: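 Wild-type cells were seeded at 1,500 per well and settled 5 hr at 37 C, 5% CO2, then exposed to DMSO-dissolved compounds for 17 hr. Caspase-Glo 3/7 reagent was added, and luminescence was read after 30min at room temperature.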

[6] = Caspase-3/7 induction in HepG2 cells by small molecules, qHTS cell viability counter screen (AID 1346981); note: series mostly up to about 92 µM; nearly all actives have a fitted effect of over 30% in size
Summary of the method: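 CellTiter-Fluor fluorescence measured viability in the same wells used for Caspase-Glo 3/7. HepG2 (wild type) at 2,000 cells/well were pre-incubated 5 hr, dosed, and given reagent at 16 hr, with 1 hr further at 37C.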

[7] = molecular target: Nuclear receptor subfamily 1 group I member 2 (Homo sapiens) (UniProt O75469); test: Human pregnane X receptor (PXR) small molecule agonists, qHTS assay (AID 1346982); note: nearly all actives have a fitted effect of over 35% in size; note: potency is the fitted concentration of half-maximal effect
Summary of the method: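 Agonist mode: luminescence from ONE-Glo after 24 h compound exposure at 37C in HepG2 cells carrying hPXR-responsive CYP3A4 luciferase, plated in charcoal-stripped serum medium 5 h beforehand.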

[8] = molecular target: Nuclear receptor subfamily 1 group I member 2 (Rattus norvegicus) (UniProt Q9R1A7); test: Rat pregnane X receptor (rPXR) activation by small molecules, qHTS assay (AID 1346983); settings: rPXR luciferase reporter cells, One-Glo luminescence, 24 h; max activation: active compounds read high; note: nearly all actives have a fitted effect of over 20% in size; note: potency is the fitted concentration of half-maximal effect
Summary of the method: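 Cell-based rPXR luciferase reporter assay, 2,000 cells per well, rested 5hr at 37 C before compound addition in DMSO, then 24 hr at 37 C. One-Glo reagent was added and luminescence read after 30 min at room temperature.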

[9] = molecular target: Nuclear receptor subfamily 1 group I member 2 (Homo sapiens) (UniProt O75469); test: CYP3A4 induction through human pregnane X receptor (PXR) by small molecules, qHTS assay (AID 1346984); note: nearly all actives have a fitted effect of over 40% in size
Summary of the method: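 Read-out is luminescence after One-Glo addition, following a 3 hr, 37C incubation with Luciferin-IPA CYP3A4 substrate (3uM final). Before that, compounds were on DPX-2 cells (HepG2 co-transfected with PXR element plus CYP3A4-promoter luciferase) for 24 hr at 37C.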

[10] = molecular target: Nuclear receptor subfamily 1 group I member 2 (Homo sapiens) (UniProt O75469); test: Human pregnane X receptor (PXR) activation by small molecules, qHTS assay (AID 1346985); note: nearly all actives have a fitted effect of over 40% in size; note: potency is the fitted concentration of half-maximal effect
Summary of the method: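 DPX-2 cells (HepG2 co-transfected with a PXR response element and a CYP3A4-promoter luciferase construct) were seeded at 2,000 per well, rested 5 hr at 37C, then exposed to DMSO-dissolved compounds for 24 hr. Activation was read as luciferase luminescence.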

Chain of Thyrotropin-releasing hormone receptor (Homo sapiens) (P34981 whole entry, looked up): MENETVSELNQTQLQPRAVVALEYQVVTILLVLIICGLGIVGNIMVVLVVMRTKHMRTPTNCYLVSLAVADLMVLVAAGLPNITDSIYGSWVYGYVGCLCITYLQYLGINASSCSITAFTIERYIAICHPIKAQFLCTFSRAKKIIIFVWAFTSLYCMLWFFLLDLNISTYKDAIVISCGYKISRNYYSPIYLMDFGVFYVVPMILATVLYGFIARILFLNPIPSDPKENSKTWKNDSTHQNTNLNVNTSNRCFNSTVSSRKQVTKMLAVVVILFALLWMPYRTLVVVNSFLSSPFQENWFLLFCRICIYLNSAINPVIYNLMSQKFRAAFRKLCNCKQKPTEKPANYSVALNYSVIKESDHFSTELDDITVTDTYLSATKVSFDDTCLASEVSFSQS
Chain of Nuclear receptor subfamily 1 group I member 2 (Homo sapiens) (O75469 whole entry, looked up): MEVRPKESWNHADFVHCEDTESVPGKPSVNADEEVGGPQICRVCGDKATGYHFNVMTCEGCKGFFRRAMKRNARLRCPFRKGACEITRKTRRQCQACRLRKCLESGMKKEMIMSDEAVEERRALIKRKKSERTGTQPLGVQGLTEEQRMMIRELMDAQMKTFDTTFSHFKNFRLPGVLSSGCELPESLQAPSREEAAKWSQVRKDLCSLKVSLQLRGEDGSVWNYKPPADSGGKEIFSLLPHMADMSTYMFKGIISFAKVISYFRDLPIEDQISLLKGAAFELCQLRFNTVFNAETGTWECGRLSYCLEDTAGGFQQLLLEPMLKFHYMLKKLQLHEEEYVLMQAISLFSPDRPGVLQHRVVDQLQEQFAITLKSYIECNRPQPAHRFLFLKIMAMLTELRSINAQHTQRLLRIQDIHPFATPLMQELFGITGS
Chain of Nuclear receptor subfamily 1 group I member 2 (Rattus norvegicus) (Q9R1A7 whole entry, looked up): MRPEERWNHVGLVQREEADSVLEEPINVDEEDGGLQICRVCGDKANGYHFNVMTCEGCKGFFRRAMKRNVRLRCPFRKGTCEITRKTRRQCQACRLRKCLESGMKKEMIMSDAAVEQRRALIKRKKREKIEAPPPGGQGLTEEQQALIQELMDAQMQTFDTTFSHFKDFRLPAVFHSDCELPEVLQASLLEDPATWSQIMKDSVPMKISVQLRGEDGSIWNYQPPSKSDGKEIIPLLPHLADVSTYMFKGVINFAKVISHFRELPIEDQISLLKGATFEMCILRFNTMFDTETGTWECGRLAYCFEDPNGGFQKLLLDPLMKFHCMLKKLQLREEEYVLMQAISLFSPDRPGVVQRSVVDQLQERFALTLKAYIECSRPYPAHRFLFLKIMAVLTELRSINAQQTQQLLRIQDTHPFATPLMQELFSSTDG

With `C=CCn1c(=O)n([C@@H]2O[C@H](CO)[C@@H](O)[C@H]2O)c2nc(N)[nH]c(=O)c21` the outcome [1] was “inactive”, the Potency [2] was “inactive” and the outcome [3] was “inactive”. The Potency [4] was “inactive”, the outcome [5] was “inactive” and the outcome [6] was “inactive”. The Potency [7] was “inactive”, the max activation [8] was -4.51% and the Potency [9] was “inactive”. The Potency [10] was “inactive”.

In the case of `Nc1cc(C(Cl)=C(Cl)Cl)c(S(N)(=O)=O)cc1S(N)(=O)=O`, the outcome [1] is reported as “inactive”, the Potency [2] is reported as “inactive” and the outcome [3] is reported as “inactive”. The Potency [4] was “inactive”, the outcome [5] was “inactive” and the outcome [6] was “inactive”. For the same molecule, the Potency [7] was “inactive”, the max activation [8] was -3.29% and the Potency [9] was “inactive”. The Potency [10] was “inactive”.

With `CCN(CC)S(=O)(=O)c1ccc(C(=O)O)cc1` the outcome [1] was “inactive”, the Potency [2] was “inactive” and the outcome [3] was “inactive”. For the same molecule, the Potency [4] was “inactive”, the outcome [5] was “inactive” and the outcome [6] was “inactive”. For the same molecule, the Potency [7] was “inactive”, the max activation [8] was -1.28% and the Potency [9] was “inactive”. The Potency [10] was “inactive”.

In the case of `Cc1ccc(Nc2ccc(O)c3c2C(=O)c2ccccc2C3=O)cc1`, the outcome [1] is reported as “inactive”, the Potency [2] is reported as “inactive” and the outcome [3] is reported as “inactive”. The Potency [4] was “inactive”, the outcome [5] was “inactive” and the outcome [6] was “inactive”. The Potency [7] was “inactive”.

For `CCOC(=O)Cn1c(=O)sc2cccc(Cl)c21`, the outcome [1] was “inactive”, the Potency [2] was “inactive” and the outcome [3] was “inactive”. The Potency [4] was “inactive”, the outcome [5] was “inactive” and the Potency [7] was 27.3 µM (active).

With `COc1cccc(OC)c1` the outcome [1] was “inactive”, the Potency [2] was “inactive” and the outcome [3] was “inactive”. The Potency [4] was “inactive”, the outcome [5] was “inactive” and the outcome [6] was “inactive”. The Potency [7] was “inactive”.

For `FC(F)(F)C(F)(F)C(F)(F)C(F)(F)C(F)(F)C(F)(F)C(F)(F)C(F)(F)C(F)(F)C(F)(F)F`, the activation [1] was 0.116% [at 5.23 µM], the activity change, negative = cytotoxicity [2] was 1.13% [at 8.39 µM] and the caspase activation [3] was -0.76% [at 8.39 µM]. It also gave an activity change, negative = cytotoxicity [4] of 7.28% [at 8.39 µM], a caspase-3/7 activation [5] of -0.497% [at 8.39 µM] and an activity change, negative = cytotoxicity [6] of 5.96% [at 8.39 µM]. It also gave an activation [7] of -1.65% [at 8.39 µM].

In the case of `Cc1onc(-c2ccccc2)c1-c1ccc(S(N)(=O)=O)cc1`, the outcome [1] is reported as “inactive”, the Potency [2] is reported as “inactive” and the outcome [3] is reported as “inactive”. The Potency [4] was “inactive”, the outcome [5] was “inactive” and the outcome [6] was “inactive”. For the same molecule, the max activation [8] was -3.92%.

For `Cn1ccc2cc3c(cc21)CCN3C(=O)Nc1cccnc1`, the activation [1] was -0.003% [at 11.8 µM], the activity change, negative = cytotoxicity [2] was 0% [at 19 µM] and the caspase activation [3] was 0.602% [at 19 µM]. It also gave an activity change, negative = cytotoxicity [4] of 5.05% [at 19 µM], a caspase-3/7 activation [5] of -1.75% [at 19 µM] and an activity change, negative = cytotoxicity [6] of 1.32% [at 19 µM]. For the same molecule, the Potency [7] was 3.66 µM (active), the Potency [8] was 12.6 µM (active) and the Potency [9] was “inactive”. For the same molecule, the Potency [10] was 12.6 µM (active).

For `CC(C)COC(=O)C(C)C`, the outcome [1] was “inactive”, the Potency [2] was “inactive” and the outcome [3] was “inactive”. The Potency [4] was “inactive”, the outcome [5] was “inactive” and the outcome [6] was “inactive”. The Potency [7] was “inactive”.

With `COC(=O)[C@H]1[C@H]2C[C@@H]3c4[nH]c5cc(OC)ccc5c4CCN3C[C@H]2C[C@@H](OC(=O)COc2ccc(OC)cc2)[C@@H]1OC` the outcome [1] was “inactive”, the Potency [2] was “inactive” and the outcome [3] was “inactive”. The Potency [4] was “inactive”, the outcome [5] was “inactive” and the outcome [6] was “inactive”. For the same molecule, the Potency [7] was “inactive”, the max activation [8] was -1.88% and the Potency [9] was “inactive”. For the same molecule, the Potency [10] was 10 µM (active).
